Assay outcomes (PubChem)
Ba/F3 V617F tox: lowers viability of Ba/F3 cells expressing EpoR and JAK2V617F | ATP luminescence | inhibition, % at 5.6 µM | hit rate 1.1% among 220,000;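 active = inhibition above the campaign mean plus 3 SD over all tested compounds, cut at about 24% in these data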;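 also: cytokine-independent growth of Ba/F3 cells driven by EpoR plus mutant JAK2; 0% = DMSO-treated cells and 100% = JAK inhibitor I control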
BaF3 parental: parental Ba/F3 viability inhibition as JAK2V617F counter-screen | CellTiter-Glo ATP luminescence | inhibition, % at 5.6 µM | hit rate 1.1% among 220,000;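 active = inhibition above a per-campaign cutoff, the mean inhibition of all tested compounds plus 3 SD, cut at about 27% in these data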;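 also: 0% = DMSO wells and 100% = JAK Inhibitor I control wells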
APP 5UTR inh: APP translation inhibition | SH-SY5Y APP 5'UTR-luciferase reporter, luminescence | inhibition, % at 2 µM | hit rate 0.82% among 190,000 | AID 1285;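 active = inhibition above a set limit, derived from the sample mean plus 3 SD, cut at about 45% in these data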
KLF5 inh: kruppel-like factor 5 inhibition; DLD-1 KLF5 promoter-luciferase reporter, luminescence; inhibition, % at 5 µM; hit rate 0.23% among 290,000; AID 1700;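 active = inhibition above a per-plate limit of that plate's mean compound inhibition plus 3 SD, cut at about 60% in these data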;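 also: 0% = DMSO wells and 100% = LY294002 at 200 µM; higher means less KLF5 promoter-driven luciferase light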
IEC-6 tox: IEC-6 cytotoxicity, counter-screen for KLF5 inhibitors; luminescence viability; inhibition, % at 5 µM; hit rate 0.78% among 290,000; in the data active = inhibition above about 22%;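 also: 0% = plate median of test compound wells and 100% = cytotoxic reference compound wells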
BaF3 tox 2: counter-screen for JAK2V617F inhibitors: parental Ba/F3 viability inhibitors | shares compounds with Ba/F3 V617F tox | CellTiter-Glo luminescence; cells kept alive by added IL-3 | inhibition, % at 5.6 µM | hit rate 31% among 580 | AID 1520;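 active = cell growth inhibition above the hit limit set in the earlier mutant JAK2 cell screen, cut at about 27% in these data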;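 also: plate controls were DMSO-treated cells for no effect and JAK Inhibitor I control wells for full effect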
JAK2V617F confrm: confirmation: loss of viability in JAK2V617F-dependent Ba/F3 cells. shares compounds with Ba/F3 V617F tox. hit rate 66% among 580. inhibition, % at 5.6 µM. Ba/F3 EpoR-JAK2V617F viability, CellTiter-Glo luminescence;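 active = mean inhibition above the hit cutoff derived in the earlier primary screen, cut at about 25% in these data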;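 also: 0% = DMSO-treated cells and 100% = JAK inhibitor I control wells; higher means lower luminescence from reduced cell ATP and viability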
Active calls of the source: *; · = not tested or not shown. In the library only some 1.8% were active in any assay of this set; here they are far more common.

SMILES	Ba/F3 V617F tox	BaF3 parental	APP 5UTR inh	KLF5 inh	IEC-6 tox	BaF3 tox 2	JAK2V617F confrm
CCC(Oc1ccccc1)C(=O)Nc1ccc(S(=O)(=O)Nc2cc(C)on2)cc1 (stereo unspecified)	·	·	·	-26	3	·	·
COCCN(C(=O)CC1C(=O)NCCN1Cc1ccc(-c2ccccc2)cc1)C(C)C (stereo unspecified)	-3	0	-1	-24	-6	·	·
COc1ccc(OC)c(N2C(N)=NC(N)=NC23CCCC3)c1	3	0	7	-22	-1	·	·
Cc1sc2ncnc(NCc3cccs3)c2c1C	34*	21	-11	-10	12	43*	64*
COc1ccc(Cl)cc1N(CC(=O)N1CCCCCC1)S(C)(=O)=O	·	·	·	-6	-8	·	·
CSc1ncccc1C(=O)NC1CCN(Cc2ccccc2)CC1	·	·	·	-15	1	·	·
COc1ccc(S(=O)(=O)N2CCCOC2CNC(=O)C(=O)NC2CCCC2)cc1 (stereo unspecified)	·	·	·	-53	7	·	·
CCOC(=O)c1c(C)sc2c1N(C(=O)CCl)c1cc(Cl)ccc1S2	28*	11	-2	9	13	58*	99*
Cc1ccc(/C=N/NC(=O)C(=O)N/N=C/c2ccc(C)o2)o1	45*	0	7	-44	-2	-6	-12
CCN(CC)C(=S)Nc1ccc(OC)cc1	-4	1	4	3	-6	·	·
CCCCn1c(=N)n(CC(O)COc2ccc(C)cc2)c2ccccc21 (stereo unspecified)	65*	16	11	-2	7	5	48*
COCCOC(=O)c1[nH]c2c(c1C)C(=O)CC(c1ccc(N(C)C)cc1)C2 (stereo unspecified)	-4	2	-27	-61	0	·	·
COc1ccc(C(=O)N/N=C/c2ccc(OC(=O)c3ccccc3)cc2)cc1	-2	3	2	6	-4	·	·
CCOC(=O)N1CCN(c2c(F)cc3[nH]c(=S)[nH]c3c2Br)CC1	28*	12	15	-27	6	7	25*
CNC(=O)c1nnsc1S(=O)c1ccc(Cl)cc1 (stereo unspecified)	44*	3	86*	8	4	8	70*
Cc1ccc(C(=O)N[C@@H](Cc2ccccc2)C(=O)N2CCC3(CC2)NCCc2[nH]cnc23)cc1C	·	·	·	0	2	·	·
CC1CCN(CCCNC(=O)c2cc3c(Cl)nc4ccccc4c3s2)CC1	34*	11	10	-12	5	4	71*
CSc1ncc(C(=O)Nc2cccc(C)c2C)c(C)n1	·	·	·	-42	-2	·	·
Cc1ccc(NC(=O)C2=C(c3ccccc3)S(=O)(=O)CCS2(=O)=O)cc1	71*	0	93*	2	7	40*	99*
Cc1ccc(C(=O)c2c(C)oc3c2C(=O)C(=O)c2ccccc2-3)cc1	27*	3	-15	-20	16	1	33*
CC(/C=C/c1ccccc1)=N\NC(=O)Cn1cncn1	31*	-2	·	-10	1	-6	-9
Cn1cnc([N+](=O)[O-])c1S(=O)(=O)c1ccc(Cl)cc1	26*	-2	11	-1	11	1	69*
COC(=O)c1ccc(NC(=O)C(C)Oc2ccccc2)cc1 (stereo unspecified)	26*	4	-16	-15	-3	-7	-17
Cc1ccc(CNC(=O)Nc2ccc(OC(F)(F)F)cc2)n1C	·	·	·	-42	4	·	·
COc1cccc(F)c1C(C[N+](=O)[O-])c1c(N)n(C)c(=O)n(C)c1=O (stereo unspecified)	63*	6	·	7	9	2	92*
SMILES	Ba/F3 V617F tox	BaF3 parental	APP 5UTR inh	KLF5 inh	IEC-6 tox	BaF3 tox 2	JAK2V617F confrm
Cc1sc2ncnc(N/N=C/c3ccc(O)cc3)c2c1C	-7	-2	-26	-16	1	·	·
COc1cccc(-c2ccc(SCC(=O)NC3CCCCC3)nn2)c1	·	·	·	-7	-2	·	·
Cc1ccc(Cl)c2c(N=Nc3ccccc3)c(O)[nH]c12	·	·	·	-114	9	·	·
Cc1nc([N+](=O)[O-])c(Sc2nc3ccccc3n2C)n1Cc1ccccc1	28*	-2	1	-34	10	5	92*
O=[N+]([O-])c1cnc(Sc2ccncn2)s1	73*	-7	·	-5	12	29*	96*
COc1cccc(/C=N/Nc2ncnc3scc(-c4ccccc4)c23)c1O	41*	26	89*	80*	-1	92*	98*
